# This is a sample that favours compounds with a hit; in the whole collection about 10% have one here.
# CtBP-E1A inh: CtBP/E1A binding inhibition; activity change, % (concentration not given with the values); 0.49% of 340,000 active; AlphaScreen GST-E1A/His-CtBP binding, 1536-well; stronger effect = lower value; in the data active = activity change below about -65%; inconclusive = mostly about -30% to -63%; also: % is scaled to controls: 0 for no effect and ±100 for the full control effect
#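 Homogeneous bead-based format: GST-tagged E1A captured on glutathione donor beads, His-tagged CtBP on nickel acceptor beads; compounds precede bead addition by 2 h at 37 °C.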
# G9a inh: blocks human histone lysine methyltransferase G9a; AID 504332; Potency, µM (highest dose often 102 µM), for the others: top-dose activity, negative = inhibition, actives largely listed as inhibitors; Q96KQ7; G9a H3K9 monomethylation, AlphaScreen, 2 h; 8.8% of 350,000 active; also: potency is read from the fitted curve at half-maximal effect; % is scaled to controls: 0 for no effect and ±100 for the full control effect; nearly all actives have a fitted effect of over 75% in size
# Target sequence (Q96KQ7 913-1193 limits assumed): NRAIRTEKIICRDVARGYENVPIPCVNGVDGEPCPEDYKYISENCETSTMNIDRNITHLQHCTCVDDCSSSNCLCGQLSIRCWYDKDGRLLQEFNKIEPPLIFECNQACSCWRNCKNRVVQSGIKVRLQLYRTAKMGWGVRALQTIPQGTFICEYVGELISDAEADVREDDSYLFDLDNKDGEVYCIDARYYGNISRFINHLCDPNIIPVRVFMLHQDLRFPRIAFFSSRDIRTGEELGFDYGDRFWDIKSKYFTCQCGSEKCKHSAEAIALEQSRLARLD
#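 Enzyme 20 nM + cpd, 15 min RT; add b-H3K9 pep 500 nM / SAM 20 uM; 2 h RT; anti-H3K9me1 Ab 0.5 ug/mL + SA donor / anti-rabbit acceptor beads 20 ug/mL each, 10 min; AlphaScreen read.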
# Six1-Eya2 blk: Six1/Eya2 interaction inhibition; 0.56% of 360,000 active; AID 651725; AlphaScreen GST-Six1/His-Eya2 binding, biochemical; stronger effect = lower value; Q15475+O00167; activity change, % (concentration not given with the values); in the data active = activity change below about -65%; inconclusive = mostly about -30% to -63%; also: % is scaled to controls: 0 for no effect and ±100 for the full control effect
#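 GST-Six1 + His-Eya2 (5X stock: 250/500 nM); Tris pH 8.0, 300 mM NaCl, 0.05% BSA, 0.02% Tween 20; GSH donor/Ni acceptor beads; 1 h 37 °C dark; AlphaScreen readout.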
# JMJD2A Tudor: blocks the human JMJD2A Tudor domain; O75164; AlphaScreen JMJD2A-Tudor / H3K4me3 peptide binding; Potency, µM (series often up to 114 µM), without a hit: at the top dose activity change, negative = inhibition, most hits filed as inhibitors; 4.4% of 390,000 active; AID 504339; also: potency is read from the fitted curve at half-maximal effect; % is scaled to controls: 0 for no effect and ±100 for the full control effect; nearly all actives have a fitted effect of over 50% in size
# HP1b binding inh: blocks HP1-beta chromodomain binding to methylated histone tails. AID 540317. Potency, µM (doses to about 114 µM), without a hit: top-dose activity change, negative = inhibition, hits mostly inhibitors. 0.56% of 390,000 active. AlphaScreen HP1-beta / biotin-H3K9me3 peptide binding. P83916; also: potency is read from the fitted curve at half-maximal effect; nearly all actives have a fitted effect of over 70% in size
# Target sequence (P83916 whole entry, looked up): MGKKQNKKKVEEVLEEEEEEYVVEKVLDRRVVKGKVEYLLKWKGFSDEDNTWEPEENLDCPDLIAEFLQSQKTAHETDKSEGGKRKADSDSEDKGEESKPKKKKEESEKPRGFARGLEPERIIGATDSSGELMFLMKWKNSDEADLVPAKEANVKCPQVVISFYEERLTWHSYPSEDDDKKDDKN
#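 HP1-beta protein (50 nM final) preincubated 30 min at room temperature with biotinylated H3(1-18)K9me3 peptide (50 nM) in PBS pH 7.4, 0.01% Tween-20, then compound added for 30 min. AlphaScreen streptavidin donor/nickel chelate acceptor beads (10 ug/mL final), 30 min dark, luminescence read.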
# BAZ2B inh: BAZ2B (human) inhibition. Potency, µM (highest dose often 114 µM), for the others: at the highest dose activity change, negative = inhibition, most hits filed as inhibitors. 4.4% of 360,000 active. AID 504333. Q9UIF8. AlphaScreen BAZ2B-H3K14Ac peptide displacement; also: potency is read from the fitted curve at half-maximal effect; % is scaled to controls: 0 for no effect and ±100 for the full control effect; nearly all actives have a fitted effect of over 60% in size
#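 AlphaScreen displacement: compounds (up to 110uM) incubated 30 min at room temperature with a preformed 50 nM BAZ2B/50 nM biotinylated H3K14Ac peptide complex in PBS pH 7.4 with Tween-20. Donor and acceptor beads at 10 ug/mL final added, 20 min light-protected before reading.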
# Numbers without * were called inactive; u = inconclusive; x = not tested or not shown; [ ] = another dose, or the depositor's remark. Unless noted, calls follow the shape of the dose curve; as a rule, active = well fitted inhibition curve with a large enough effect; inconclusive = small, poorly fitted or top-dose-only effect; inactive = no such curve, though single readings can be large or run the other way.
SMILES,CtBP-E1A inh,G9a inh,Six1-Eya2 blk,JMJD2A Tudor,HP1b binding inh,BAZ2B inh
O=C1C2C3C=CC(C4CC34)C2C(=O)N1/N=C/c1c[nH]c2ccccc12 (centres undefined),4,50µM*,9,-10%,38%,21%
O=C(O)c1cc(C(=O)O)cc(-c2ccc(/C=c3/sc4nc5ccccc5n4c3=O)o2)c1,-9,2µM*,u,22µM*,16µM*,20µM*
COc1cc(-c2coc3cc(OCc4ccccc4)c(OC)c(O)c3c2=O)cc(O)c1OC,x,-30%[2.33 µM],x,x,x,x
Cc1cc(C(c2ccc(C)o2)c2ccc(C)o2)c(O)c([N+](=O)[O-])c1,u,35µM*,u,40µM*,16µM*,45µM*
COc1ccc(CN2CCN(C(=O)c3ccco3)CC2)cc1OC,x,10µM*,-1,-20%[11.4 µM],25µM*,40µM*
c1ccc2sc(N3CCN(Cc4ccc5c(c4)OCO5)CC3)nc2c1,x,5%[59 µM],x,x,x,x
COc1ccc(-n2c(SCC(=O)NCCC(C)C)nc3ccsc3c2=O)cc1,-3,25µM*,-2,-7%,24%,-6%
Cc1cccc(NC(=O)c2oc3ccccc3c2NC(=O)c2cc(=O)c3cc(Cl)ccc3o2)c1,x,-29%[59 µM],x,-3%,32%,-7%
CN(C)NC(=S)Nc1ccc(Cl)cc1,-1,6%[59 µM],5,-6%,2%,-23%
O=C(O)COc1ccccc1/C=N/NC(=O)c1cccc(S(=O)(=O)N2CCOCC2)c1,-6,14µM*,2,40µM*,0%,u
O=C1CCCC2=C1C1(CCS(=O)(=O)C1)N=C(Nc1nc3ccccc3o1)N2 (centres undefined),x,x,x,-16%,x,x
CN(C(=O)Cn1c(Cl)nc2c1c(=O)n(C)c(=O)n2C)C1CCS(=O)(=O)C1 (centres undefined),4,56µM*,6,-20%,0%,-5%
Cc1ccc(S(=O)(=O)c2c(C)cc(C)nc2Cl)c(C)c1,10,-14%[59 µM],9,12%,46%,4%
Cc1cccc(C2Nc3ccccc3C(=O)N2CCc2ccccc2)n1 (centres undefined),-16,9%[59 µM],-1,-1%,37%,3%
CCN(CC)CCNC(=O)c1ccc2c(c1)NC(=O)c1ccccc1S2,-7,45µM*,-3,-7%,24%,5%
CCNCc1cc(Cl)c(OCc2ccccc2)c(OCC)c1,-16,-43%,-2,-6%,35%,-30%
CCC(=O)N1c2ccccc2CC1C(=O)NCCN1CCN(c2cccc(C(F)(F)F)c2)CC1 (centres undefined),x,6%[12.7 µM],x,-9%,21%,-21%
CCN(CC)S(=O)(=O)c1ccc2c(c1)nc(SCn1nnc3ccccc3c1=O)n2CC,3,45µM*,6,-11%,18%,13%
CCc1ccc(CNC(=O)c2ccc(Cn3c(=O)c4cccn4c4cccnc43)cc2)cc1,x,2%[59 µM],x,-9%,28%,-13%
CC(CN(C)C)C(C)(O)Cc1ccc(Cl)cc1 (centres undefined),x,21%[59 µM],x,x,x,x
C#CCOCCOCCOCCNc1nc(N2CCN(C(=O)C([C@@H](C)O)n3cc([C@@H](N)CCCCN)nn3)CC2)nc(N2CCN(C(=O)[C@H](CCCCN)n3cc([C@@H](N)[C@H](C)CC)nn3)CC2)n1 (some centres undefined),8,x,15,u,88%,x
S=C(Nc1cccnc1)N1CCc2ccccc21,-13,-7%[12.7 µM],3,-13%,26%,-3%
O=C(N/N=C/c1ccc([N+](=O)[O-])o1)c1cc2c(ccc3ccccc32)o1,4,x,-6,u,-10%,56µM*
CCOC(=O)c1cc(CNC(=O)c2c(C)oc3c2CCCC3)c(C)o1,0,50µM*,-2,-30%,-9%,u
O=C(Nc1ccc2ncccc2c1)c1ccccc1,12,x,-1,22µM*,-30%,-31%
CC(Oc1ccccc1)C(=O)Nc1ccc(C(=O)OCc2cc(=O)n3nc(C4CC4)sc3n2)cc1 (centres undefined),x,24%[59 µM],x,-15%,-12%,-12%
Cc1nnc(SCC(=O)N(CC(C)C)c2c(N)n(Cc3ccccc3)c(=O)[nH]c2=O)n1N,0,10µM*,2,-9%,12%,-2%

# Assay outcomes as filed in PubChem BioAssay.
